# Measured values as given in PubChem BioAssay AID588473 (Sanford-Burnham Center for Chemical Genomics, 2011).
# In all, about 350,000 compounds went through this assay and about 1,600 (0.46%) were called active.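 The calls were made as follows: active = activation of at least 50%, plus an integration ratio under a set limit after plate pattern correction; inactive = the rest.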 What follows is part of a selection rich in actives, with near analogues and random picks from the rest.
# Tested on: CRF-binding protein / CRF receptor 2 complex (human)
# Test: agonists of CRF-BP/CRF-R2 complex, primary screen, cell-based, HEK293, calcium dye fluorescence, uHTS (AID 588473);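 also: plate controls were neutral control wells without compound for no effect and CRF at EC100 for full effect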
# Settings: calcium dye fluorescence (FLIPR), at 13.2 µM, hits give high values, percent of saturating CRF peptide response
row,Structure (SMILES),activation
1,CCOc1ccc(C(=O)NC2CCN(C(=O)Nc3ccccc3OC)CC2)cc1,1.14% (inactive)
2,CCC(=O)Nc1cc(C(F)(F)F)ccc1N1CCCC1,-0.05% (inactive)
3,COc1cc(OC)cc(C(=O)N[C@H](C(=O)OCC(=O)NC(C)c2ccccc2)C(C)C)c1 (some centres not stated),102% (active)
4,Cc1ccc(CNC(=O)c2cccc3c2C(=O)c2ccc(N4CCC(C)CC4)cc2S3(=O)=O)cc1,56.2% (active)
5,Cc1ccc(C)c(NC(=O)COC(=O)Cn2c(C)csc2=O)c1,1.31% (inactive)
6,CCCC(=O)Nc1ncnc2c1ncn2[C@@H]1O[C@@H]2OP(=O)(O)OC[C@H]2[C@H]1OC(=O)CCC,-0.33% (inactive)
7,CC1Cc2nc(SCC(=O)Nc3ccccc3F)n(C)c(=O)c2S1 (configuration not stated),-2.32% (inactive)
8,COc1cc(OC)cc(C(=O)NC(=S)N2CCN(c3ccc(C(F)(F)F)cc3[N+](=O)[O-])CC2)c1,2.06% (inactive)
9,COc1ccc(C2=CC(c3cccc(OC)c3)n3nnnc3N2)cc1 (configuration not stated),69.7% (active)
10,CCOCCc1c(O)nc(SCC(=O)NCc2ccco2)[nH]c1=O,0.28% (inactive)
11,O=C(NC(=O)N1CCOCC1)c1ccccc1,5.54% (inactive)
12,Cc1ccc(NC(=O)COc2ccc(/C=N\NC(=O)c3cccnc3)cc2)cc1C,0.37% (inactive)
13,N#C/C(=C\N1CCOCC1)S(=O)(=O)c1ccc(Cl)cc1,-0.74% (inactive)
14,O=C(Nc1cccc2ccccc12)c1onc2c1CCCC2,-2.42% (inactive)
15,COc1ccc(C2CC(c3cccs3)Nc3nnnn32)cc1 (configuration not stated),-1.43% (inactive)
16,Cc1nn(-c2ccc(F)cc2)c(Cl)c1/C=C(/CCC(=O)O)c1nc2ccccc2s1,0.68% (inactive)
17,Cc1ccccc1Cn1nc(C)c(NC(=O)C(F)(F)F)c1C,-0.93% (inactive)
18,CC(=O)Nc1ccc(OC(=O)COc2ccc(Br)cc2)cc1,0.61% (inactive)
19,CC1CC1C(=O)OCC(=O)Nc1cccc(F)c1 (configuration not stated),1.09% (inactive)
20,CC(c1cccnc1)N(CCN(C)C)C(=O)Nc1ccc(Cl)c(Cl)c1 (configuration not stated),0.52% (inactive)
21,O=C(NNC(=S)NC(=O)c1cn(-c2ccccc2)nc1-c1ccccc1)c1ccncc1,27.4% (inactive)
22,N#C/C=C(/c1ccc(F)cc1)N1CCOCC1,-1.81% (inactive)

row,Structure (SMILES),activation
1,O=C(CSc1nnc(-c2ccc([N+](=O)[O-])cc2)o1)Nc1ccccn1,-0.44% (inactive)
2,COc1ccc(-c2nnc(NC(=O)CS(=O)(=O)c3ccc(Cl)cc3)o2)c(OC)c1,-1.55% (inactive)
3,O=C(Nc1cc2c3c(c1)C1CCCC1CN3CC1CCCC21)c1ccc([N+](=O)[O-])cc1 (configuration not stated),-3.97% (inactive)
4,O=C1N[C@@H](c2ccccc2)COC(=O)[C@H](Cc2ccc(F)cc2)C/C=C\C[C@@H]1CC(=O)N(CCO)Cc1ccccc1,-2% (inactive)
5,COc1ccc(/C=C2/SC(=O)N(CCCCCC(=O)Nc3ccccc3C(=O)O)C2=S)cc1,-2.58% (inactive)
6,CN(C)c1ccc(/C=C2\NC(=S)N(Cc3ccccc3)C2=O)cc1,191% (active)
7,C=CCn1c(=O)c2ccccc2n2c(SCC(=O)N3CCCc4ccccc43)nnc12,75.3% (active)
8,COC(=O)c1c(CCl)noc1C(=O)NC(C)C,0.17% (inactive)
9,CN1CCC(=O)N([C@H](CO)Cc2ccccc2)CC1,0.86% (inactive)
10,CC1CCCCC1NCC(=O)Nc1ccccc1C(=O)Nc1ccccc1 (configuration not stated),-2.89% (inactive)
11,CC1COc2ccccc2N1S(=O)(=O)c1ccccc1 (configuration not stated),2.38% (inactive)
12,CCN(CC)c1ccc(NC(=O)C2CCC(CNc3c(N4CCCC4)c(=O)c3=O)CC2)c(C)c1 (configuration not stated),-1.59% (inactive)
13,O=C(c1ccccc1)c1ccc(C(=O)N2CCN(c3ccccc3)CC2)cc1,0.4% (inactive)
14,COc1cccc2c1C(=O)c1c(O)c3c(c(O)c1C2=O)CC(O)(C(C)=NNC(=O)c1ccc(Cl)c(Cl)c1)CC3OC1CC(N)C(O)C(C)O1 (configuration not stated),67.3% (active)
15,Cc1noc(C)c1COc1ccc(C(=O)NCCOc2ccccc2)cc1,3.12% (inactive)
16,CC1(C)SC2c3ccccc3C(=O)N2[C@@H]1C(=O)NCc1ccco1 (some centres not stated),-0.83% (inactive)
17,COc1cc(OC)cc(C(=O)NC(C(=O)N2CCC2)C(C)C)c1 (configuration not stated),2.01% (inactive)
18,O=C(COc1ccc(Cl)cc1)NC(=S)Nc1ccccc1N1CCOCC1,1.42% (inactive)
19,Cc1ccc(-n2c(C)cc(C(=O)CSc3nnc4ccccn34)c2C)cc1,-0.98% (inactive)
20,Cc1cccc(NC(=O)CN2C(=O)CNC2=O)c1,-0.73% (inactive)
21,CCN(CC)c1ccc(C(=O)N/N=C(\C)c2cccc(OC)c2)cc1,0.09% (inactive)
22,Nc1cc(C(=O)N2CCN(c3ccccc3Cl)CC2)ccc1N1CC2CC(C1)c1cccc(=O)n1C2 (configuration not stated),0.29% (inactive)

row,Structure (SMILES),activation
1,Cc1ccc(-n2c(C)cc(C(=O)CN3C(=O)C(=O)N(C4CCCC4)C3=O)c2C)cc1,161% (active)
2,O=C1/C(=C/c2ccc(F)cc2)SC(=S)N1NS(=O)(=O)c1ccccc1,-2.42% (inactive)
3,CCOC(=O)N1CCN(C(=O)c2nn(-c3ccc(C)cc3)c(=O)c3c2c2ccccc2n3C)CC1,3.98% (inactive)
4,N#C/C(=C/c1ccc(N2CCOCC2)o1)C(=O)N1CCOCC1,67.4% (active)
5,CCOc1ccccc1N1CN(Cc2ccccc2)CNC1=S,-0.43% (inactive)
6,Cc1nn(C)c(C)c1C(C)NC(=O)c1ccc(OC2CCN(Cc3ccccn3)CC2)cc1 (configuration not stated),3.71% (inactive)
7,Cc1cccc(CC2(O)C(=O)Nc3ccccc32)n1 (configuration not stated),-0.62% (inactive)
8,CN1C(=O)c2cccc3c(N)ccc(c23)C1=O,222% (active)
9,CCN(CC)CCCC(C)n1c2nc(=O)[nH]c(=O)c-2nc2cc(Cl)ccc21 (configuration not stated),192% (active)
10,Cc1ccc(S(=O)(=O)/N=C2\C=C(NS(=O)(=O)c3ccc(C)cc3)C(=O)c3ccccc32)cc1,-2.69% (inactive)
11,COc1ccc(-c2ocnc2C(=O)Nc2ccc3c(c2)CCC3)cc1,1.68% (inactive)
12,Cc1ccnc2nc(C(=O)OCC(=O)N(CC(C)C)CC(C)C)nn12,3.18% (inactive)
13,Cc1cccc(C(C)C)c1NC(=O)COC(=O)C1CC(=O)N(Cc2ccccc2)C1 (configuration not stated),-1.23% (inactive)
14,CCCCCCCCCCCCN1C(=O)CSC1c1cccnc1 (configuration not stated),1.06% (inactive)
15,CN(CC(=O)Nc1ccc(C(N)=O)cc1)S(=O)(=O)c1ccc2c(c1)OCCO2,3.57% (inactive)
16,COC(=O)c1cc(NC(=O)c2nn(C)c(=O)c3ccccc23)cc(C(=O)OC)c1,-0.23% (inactive)
17,O=c1oc2ccccc2c(=O)c2ccccc12,0% (inactive)
18,CCOC(=O)Cc1cc(=O)[nH]c(=O)[nH]1,-0.34% (inactive)
19,O=C(CN(c1cc(C(F)(F)F)ccc1Cl)S(=O)(=O)c1ccccc1)NCc1cccnc1,1.6% (inactive)
20,COc1cc(C)ccc1OCC(=O)OCC(=O)c1ccc[nH]1,2.06% (inactive)
21,CC1(C)C2CCC13CS(=O)(=O)NC3C2 (configuration not stated),-2.27% (inactive)
22,Cc1cccc(-c2nnc(SCC(=O)O)n2Cc2ccccc2)c1,-1.45% (inactive)

row,Structure (SMILES),activation
1,COc1cc(N=Cc2c(O)c3ccccc3oc2=O)c(OC)cc1Cl,66.4% (active)
2,CCOC(=O)/C(C#N)=C/c1ccc(N2CCN(Cc3ccccc3)CC2)cc1,100% (active)
3,NC(=O)c1ccc(NC(=O)COC(=O)c2c3c(nc4ccccc24)/C(=C\c2ccc4c(c2)OCO4)CCC3)cc1,255% (active)
4,CCOC(=O)C1=C(N)N2C(=O)C(C)SC2=C(C(=O)OCC)C1c1cc(OC)c(OC)c(OC)c1 (configuration not stated),-0.18% (inactive)
5,OCCCNC(c1ccccc1)c1ccc(O)cc1 (configuration not stated),-1.4% (inactive)
6,CCn1nnnc1SCC(=O)c1ccc(C)cc1C,1.45% (inactive)
7,CC(OC(=O)c1ccc(NC(=O)CC#N)cc1)C(=O)Nc1ccc(S(=O)(=O)N2CCCC2)cc1 (configuration not stated),-0.83% (inactive)
8,O=C1c2cccc3c([N+](=O)[O-])ccc(c23)C(=O)N1CC1CCCO1 (configuration not stated),12.3% (inactive)
9,CSc1nsc(SCC(=O)Nc2cc(C(=O)O)ccc2C)n1,-1.07% (inactive)
10,Cc1onc(-c2ccccc2)c1C(=O)N=C(N)c1ccc(Cl)cc1,2.16% (inactive)
11,Cc1ccc(-c2nn(-c3ccccc3)cc2/C=C2\SC(=S)N(CCCCCC(=O)O)C2=O)o1,60.7% (active)
12,O=C(O)c1cc([N+](=O)[O-])c(Nc2cccc3ccccc23)c([N+](=O)[O-])c1,-0.94% (inactive)
13,Cc1cc(C)c(S(=O)(=O)NCC(c2ccc3c(c2)OCO3)N2CCOCC2)c(C)c1 (configuration not stated),-1.15% (inactive)
14,CC(C)n1c(-c2ccncc2)n[nH]c1=S,-1.12% (inactive)
15,O=C(NC(Nc1nc2ccc([N+](=O)[O-])cc2s1)(C(F)(F)F)C(F)(F)F)c1ccccc1,69.9% (active)
16,CCCCCCCC[n+]1cccc(C(=O)N2c3c(nc(N)[nH]c3=O)NC(C)C2C)c1 (configuration not stated),-1.35% (inactive)
17,Cc1ccc(CNC(=O)c2ccc3c(c2)S(=O)(=O)c2ccccc2C3=O)cc1,-0.74% (inactive)
18,COc1cc(/C=C2\CCCc3c2nc2ccccc2c3C(=O)O)cc(Cl)c1O,0.27% (inactive)
19,Cc1cccc(OCC(=O)Nc2ccc(NC(=O)c3ccco3)c(C)c2)c1,0.25% (inactive)
20,Cc1cccn2c(=O)c3cc(C#N)c(=NC(=O)c4cccnc4)n(CC4CCCO4)c3nc12 (configuration not stated),56.4% (active)
21,C#CCN(N(C)c1ncc(C(F)(F)F)cc1Cl)S(=O)(=O)c1ccc2ccccc2c1,64.8% (active)
